# Source: PubChem BioAssay (NCATS)
# Inconclusive results are not listed. A number with no mark means an inactive call. Calls of active or inactive are those of the source. The call rests on the fitted dose curve; in most records, active means well fitted curve in the direction sought with a large enough effect; inconclusive means small, poorly fitted or top-dose-only effect, or another doubt; inactive means no such curve, though single readings can be large; an effect the other way counts as inactive or inconclusive.
# Assay: qHTS for differential inhibitors of proliferation of Plasmodium falciparum line Dd2 (AID 1882); further: nearly all actives have a fitted effect of over 65% in size;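 on activity change, negative = inhibition: plate controls were DMSO vehicle for no effect and 0.29 µM artemisinin for full effect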
# Details: Potency: Plasmodium falciparum Dd2 proliferation inhibition; series mostly up to 28.7 µM; activity change, negative = inhibition: at the top concentration
# Procedure, shortened: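 SYBR Green DNA fluorescence (ex 485, em 535 nm) after overnight lysis quantifies parasite growth; compound exposure lasted 72 h at 37 C on infected red cells at 2.5% hematocrit, 0.3% parasitemia (final). Artemisinin 0.29 uM and vehicle wells define normalization.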
# Potency means the concentration at half of the fitted maximal effect.
SMILES,"activity change, negative = inhibition [%]",Potency
NC/C=C\C(=O)O,4.33,
COc1ccc2c(c1)CCC1C2CC[C@@]2(C)C1CC[C@@H]2NCCCCCCN1C(=O)C=CC1=O (some centres undefined),3.61,
O=[N+]([O-])c1cccc2c(Br)[nH]nc12,-4.8,
CSC(=N)N,-12.5,
NCCC1CCCC(CCN)N1 (centres undefined),0.0084,
OC[C@H]1NC[C@@H](O)[C@@H]1O,0.788,
O=C(O)[C@H]1NCCC[C@H]1C(=O)O,0.838,
CC(C)NCC(O)COc1ccc(CC(N)=O)cc1 (centres undefined),0.0589,
CCN(CC)CCOC(=O)c1cc(Cl)c(N)cc1OC,2.97,
CC(C)C[C@H](NC(=O)C1OC1C(=O)O)C(=O)NCCCCN=C(N)N (some centres undefined),,6.31 µM (active)
OCC1NCC(O)C(O)C1O (centres undefined),5.09,
C#CCn1c(=O)c2c(ncn2C)n(C)c1=O,4.46,
O=C(O)C1=CCCNC1,13.4,
N=C(N)c1ccc(N)cc1,-3.58,
C[C@@]1(C2CCCC2)Cc2cc(OCC(=O)O)c(Cl)c(Cl)c2C1=O,-15.1,
O=C(O)C1=CCNCC1,4.22,
CC[N+](CC)(CC)CC(=O)Nc1c(C)cccc1C,1.64,
CC(=O)C(C)=O,-2.63,
CNc1cc(NS(=O)(=O)c2ccc(N)cc2)nc(NC)n1,-3.48,

SMILES,"activity change, negative = inhibition [%]",Potency
NC1(C(=O)O)CCCCC1,0.88,
CO/N=C(\C(=O)N[C@@H]1C(=O)N2C(C(=O)O)=C(CSc3nc(=O)c(O)nn3C)CSC12)c1csc(N)n1 (some centres undefined),-20.7,
NCCS(=O)O,-0.318,
N[C@@H](Cc1ccc(O)c(I)c1)C(=O)O,7.18,
O=C(O)CCC(=O)N1CCCC1C(=O)O (centres undefined),1.8,
NCC(O)(CS(=O)(=O)O)c1ccc(Cl)cc1 (centres undefined),5.84,
CC(C)(C)NCC(O)COc1cccc2[nH]c(=O)[nH]c12 (centres undefined),-8.45,
NC1CONC1=O (centres undefined),0.812,
O=C(O)c1cccnc1C(=O)O,-2.35,
CCCCCCCCCCCCCCCCCCOC[C@H](COP(=O)([O-])OCC[N+](C)(C)C)OC,2.28,
COc1ccc(-c2ccc(N)[n+](CCCC(=O)O)n2)cc1,6.06,
CC(N)=NCCCC[C@@H](N)C(=O)O,2.2,
C=C(C)C1CC=C(C(=O)O)CC1 (centres undefined),5.54,
CN[C@H](CC(=O)O)C(=O)O,-6.95,
C[C@@H](NCCc1ccc(O)cc1)[C@@H](O)c1ccc(O)cc1,2.29,
CNc1ncnc2c1ncn2[C@H]1C[C@H](OP(=O)(O)O)[C@@H](COP(=O)(O)O)O1,-0.638,
COc1cc(CC(=O)O)ccc1O,5.48,
NC1(C(=O)O)CCc2cc(C(=O)O)ccc21 (centres undefined),3.4,

# Assay: qHTS for differential inhibitors of proliferation of Plasmodium falciparum line W2 (AID 1883);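 further: parasites grown with compound for 72 h before lysis and staining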;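 on activity change, negative = inhibition: 0% = vehicle wells and -100% = control inhibitor wells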
# Details: Potency: Plasmodium falciparum W2 proliferation inhibition; series mostly up to 28.7 µM; activity change, negative = inhibition: at the top concentration
SMILES,"activity change, negative = inhibition [%]",Potency
NC/C=C\C(=O)O,11.1,
COc1ccc2c(c1)CCC1C2CC[C@@]2(C)C1CC[C@@H]2NCCCCCCN1C(=O)C=CC1=O (some centres undefined),1.69,
O=[N+]([O-])c1cccc2c(Br)[nH]nc12,-28.3,
CSC(=N)N,-1.44,
NCCC1CCCC(CCN)N1 (centres undefined),-12.3,
OC[C@H]1NC[C@@H](O)[C@@H]1O,-4.59,
O=C(O)[C@H]1NCCC[C@H]1C(=O)O,-8.94,
CC(C)NCC(O)COc1ccc(CC(N)=O)cc1 (centres undefined),-16.7,
CCN(CC)CCOC(=O)c1cc(Cl)c(N)cc1OC,-25,
CC(C)C[C@H](NC(=O)C1OC1C(=O)O)C(=O)NCCCCN=C(N)N (some centres undefined),,2.51 µM (active)
OCC1NCC(O)C(O)C1O (centres undefined),-15.7,
C#CCn1c(=O)c2c(ncn2C)n(C)c1=O,-13.2,
O=C(O)C1=CCCNC1,-3.13,
N=C(N)c1ccc(N)cc1,,14.1 µM (active)
C[C@@]1(C2CCCC2)Cc2cc(OCC(=O)O)c(Cl)c(Cl)c2C1=O,-10,
O=C(O)C1=CCNCC1,4.89,
CC[N+](CC)(CC)CC(=O)Nc1c(C)cccc1C,-8.02,
CC(=O)C(C)=O,-6.37,
CNc1cc(NS(=O)(=O)c2ccc(N)cc2)nc(NC)n1,-15,

SMILES,"activity change, negative = inhibition [%]",Potency
NC1(C(=O)O)CCCCC1,-5.05,
CO/N=C(\C(=O)N[C@@H]1C(=O)N2C(C(=O)O)=C(CSc3nc(=O)c(O)nn3C)CSC12)c1csc(N)n1 (some centres undefined),-27.1,
NCCS(=O)O,3.18,
N[C@@H](Cc1ccc(O)c(I)c1)C(=O)O,-19.2,
O=C(O)CCC(=O)N1CCCC1C(=O)O (centres undefined),8.76,
NCC(O)(CS(=O)(=O)O)c1ccc(Cl)cc1 (centres undefined),2.81,
CC(C)(C)NCC(O)COc1cccc2[nH]c(=O)[nH]c12 (centres undefined),-12.7,
NC1CONC1=O (centres undefined),1.85,
O=C(O)c1cccnc1C(=O)O,-5.24,
CCCCCCCCCCCCCCCCCCOC[C@H](COP(=O)([O-])OCC[N+](C)(C)C)OC,9.09,
COc1ccc(-c2ccc(N)[n+](CCCC(=O)O)n2)cc1,-21.6,
CC(N)=NCCCC[C@@H](N)C(=O)O,-1.64,
C=C(C)C1CC=C(C(=O)O)CC1 (centres undefined),-14.3,
CN[C@H](CC(=O)O)C(=O)O,-13.7,
C[C@@H](NCCc1ccc(O)cc1)[C@@H](O)c1ccc(O)cc1,-7.68,
CNc1ncnc2c1ncn2[C@H]1C[C@H](OP(=O)(O)O)[C@@H](COP(=O)(O)O)O1,-2.3,
COc1cc(CC(=O)O)ccc1O,-38.3,
NC1(C(=O)O)CCc2cc(C(=O)O)ccc21 (centres undefined),3.65,
